Measurements from PubChem BioAssay (NCATS).
Calls of active or inactive are those of the source.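 The calls were made as follows: active = compounds whose dose series gives a full or clear partial fitted curve of increased nuclear translocation; inconclusive = weak partial curve or effect only at the top dose; inactive = no dose-dependent translocation response.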

molecular target: Glucocorticoid receptor (Homo sapiens) (UniProt P04150); assay: GR-GFP Redistribution (AID 450); conditions: U2OS GR-GFP nuclear translocation, laser cytometry, 2 h; series mostly up to 20.6 µM
Potency is read from the fitted curve at half-maximal effect.

Glucocorticoid receptor (Homo sapiens), sequence (P04150 whole entry, looked up): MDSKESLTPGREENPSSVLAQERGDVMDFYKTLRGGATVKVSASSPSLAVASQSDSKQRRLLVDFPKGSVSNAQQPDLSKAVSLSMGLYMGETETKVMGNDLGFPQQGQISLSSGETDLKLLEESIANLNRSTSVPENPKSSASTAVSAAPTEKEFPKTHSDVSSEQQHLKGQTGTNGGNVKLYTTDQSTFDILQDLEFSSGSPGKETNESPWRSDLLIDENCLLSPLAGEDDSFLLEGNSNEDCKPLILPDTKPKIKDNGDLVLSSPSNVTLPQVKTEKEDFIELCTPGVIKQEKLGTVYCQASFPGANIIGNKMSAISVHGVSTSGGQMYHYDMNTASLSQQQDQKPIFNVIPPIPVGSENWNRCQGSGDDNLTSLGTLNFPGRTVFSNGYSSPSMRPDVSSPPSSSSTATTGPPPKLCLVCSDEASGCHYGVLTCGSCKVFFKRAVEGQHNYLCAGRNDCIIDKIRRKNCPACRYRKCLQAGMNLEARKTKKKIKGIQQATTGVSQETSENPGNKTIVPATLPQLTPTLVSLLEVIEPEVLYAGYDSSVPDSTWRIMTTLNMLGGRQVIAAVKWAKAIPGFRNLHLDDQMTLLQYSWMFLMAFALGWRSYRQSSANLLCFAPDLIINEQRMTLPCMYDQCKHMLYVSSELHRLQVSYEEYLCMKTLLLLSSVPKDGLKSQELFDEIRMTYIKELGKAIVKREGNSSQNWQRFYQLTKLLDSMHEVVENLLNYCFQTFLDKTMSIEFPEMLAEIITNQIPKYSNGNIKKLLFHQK

Potency, inactive:
CCOC(=O)c1c2c(c(=S)n(-c3ccccc3)c1N)CCC2 > 20.6 µM
CC1(C)Cc2c(sc3nc4n(c(=N)c23)CCCCC4)CO1 > 20.6 µM
COc1ccc(-c2oc3ncn4nc(COc5ccccc5)nc4c3c2-c2ccc(OC)cc2)cc1 > 20.6 µM
C/C(=N\O)c1ccc2[nH]ccc2c1 > 20.6 µM
CC(C)c1nc(NCCN2CCOCC2)c(C#N)c2c1COC(C)(C)C2 > 20.6 µM
CC(C)OC(=O)C(C#N)c1nc2ccccc2nc1N1CCN(Cc2ccc3c(c2)OCO3)CC1 (centres undefined) > 20.6 µM
CCCCOc1ccc(C(=O)OC2CC(C)N(C)CC2C)cc1 (centres undefined) > 20.6 µM
Cc1ccc(N2C(=O)CC(N(O)C3CC(=O)N(c4ccc(C)cc4)C3=O)C2=O)cc1 (centres undefined) > 20.6 µM
COC(=O)c1sc2nc(N3CCCCC3)c3c(c2c1N)CC(C)(C)N(C)C3 > 20.6 µM
CN1CCN(CCC(=O)N2c3ccccc3Sc3ccc(Cl)cc32)CC1 > 20.6 µM
Brc1ccc(-c2cnc3n2CCCC3)cc1 > 20.6 µM
O=C(c1ccc(F)cc1)N1CCC(N2CCCCCC2)CC1 > 20.6 µM
C=CC[N+](C)(C)CCCNC(=O)/C=N/O > 20.6 µM
CC1(C)C2CCC1(C)C(NC(=O)CCN1CCCCC1)C2 (centres undefined) > 20.6 µM
Cc1cc(C)n(C2CCCCC2OC(=O)c2ccccc2)n1 (centres undefined) > 20.6 µM
CCOc1ccc(N2C(=O)CC(N)C2=O)cc1 (centres undefined) > 20.6 µM
c1ccc(C2Nc3ccccc3-c3nc4ccccc4n32)nc1 (centres undefined) > 20.6 µM
CCCOc1cccc(CN2CCCCC2c2cccnc2)c1 (centres undefined) > 20.6 µM
CCCOc1ccc(C(C)=O)cc1CSCCC#N > 20.6 µM
CC1(C)Cc2c(c(N3CCOCC3)nc3sc(C#N)c(N)c23)CS1 > 20.6 µM
O=c1[nH]c2sc3c(c2c(=O)n1Cc1ccccc1)CCC3 > 20.6 µM
CCOC(=O)C(C)Sc1nc(-c2cccs2)ccc1C#N (centres undefined) > 20.6 µM
CCC(CC)c1nc2cc(OC)c(OC)cc2c(=O)o1 > 20.6 µM
Cc1ccsc1C1NC(=O)c2c(sc3c2CCCC3)N1 (centres undefined) > 20.6 µM
COC(=O)c1ccc(CSc2ncnc3c2sc2nc(N4CCOCC4)c4c(c23)CCCC4)o1 > 20.6 µM
COC(=O)c1cc(Br)c(=O)n(Cc2cccnc2)c1 > 20.6 µM
COc1cc(N2C(=O)CSC23C(=O)Nc2ccccc23)cc(OC)c1OC (centres undefined) > 20.6 µM
CC(=O)c1cc2c(=O)c3ccccc3oc2nc1C > 20.6 µM
Cc1ccc(Cn2ncc3c(N4CCN(Cc5ccc(Cl)cc5)CC4)ncnc32)cc1 > 20.6 µM
O=S(=O)(c1ccccc1)N1CCC(N2CCCCCC2)CC1 > 20.6 µM
CCOC(=O)c1c(-c2cccs2)csc1NC(=O)CCCC(=O)O > 20.6 µM
CCn1cc(C(=O)NCCc2ccccc2)c(=O)c2cc(F)c(N3CCN(C)CC3)cc21 > 20.6 µM
Nc1ccc2c(c1)N1CCN=C1S2 > 20.6 µM
CCCCC(C(=O)O)C(C)CC(=O)Nc1cccc(C(=O)O)c1 (centres undefined) > 20.6 µM
COc1ccccc1C1CC(c2ccc(Cl)cc2)Nc2nc(N)nn21 (centres undefined) > 20.6 µM
CN1C2C=C3C(C#N)=C(N)C(C#N)(C#N)[C@@H](c4cccs4)C3C1CC2 (some centres undefined) > 20.6 µM
CCCCCSc1nc(N2CCOCC2)c2c(c1C#N)CC(C)(C)OC2 > 20.6 µM
C=CCSc1nnc2n(CCc3ccccc3)c(=O)c3c4c(sc3n12)COC(C)(C)C4 > 20.6 µM
Clc1ccc(Cl)c(-c2ccc(/C=N/c3ncn[nH]3)o2)c1 > 20.6 µM
